Measured values taken from PubChem BioAssay (NCI).
Several values for one entry are separate records, joined by “and”; a condition that tells them apart may be missing. Identical values can stand only once. The panel holds about 83,000 compounds, 20% with a hit somewhere; the sample as a whole holds those more often.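 For each line, cells grew in 96-well plates with the test compound present at a single concentration for 48 hours.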 Activity calls are given as the source filed them. Rule for the calls: active = growth percent below 10; inactive = the rest.

Test system: HL-60(TB) leukemia
Assay: NCI-60 one-dose screen, 48 h (100 = growth as untreated, 0 = no growth, -100 = all killed)
Conditions: 10 µM unless noted

Structure (SMILES)	growth
C[C@H]1[C@H](C)CC[C@]2(CO)CC[C@]3(C)C(=CC[C@@H]4[C@@]5(C)CCCNC(C)(C)[C@@H]5CC[C@]43C)[C@H]12	-55% (active)
C=C1C(=O)O[C@H]2[C@H]1CC/C(COC(=O)NCc1cc3ccccc3[nH]1)=C\CC[C@@]1(C)O[C@@H]21	-51.4% (active)
Cc1ncsc1CCO	99.9% (inactive) and 89.9% (inactive)
CCC1=C[C@@H]2CN(C1)Cc1c([nH]c3ccccc13)[C@@](C(=O)OC)(c1cc3c(cc1OC)N(C)[C@H]1[C@@](O)(C(=O)OC)[C@H](OC(C)=O)[C@]4(CC)[C@@H]5C[C@@H]5CN5CC[C@]31[C@@H]54)C2	-57.3% (active)
COc1cc2c3c(n([C@@H]4CCOC4)c(=O)c2cc1OC)-c1cc2c(cc1C3=O)OCO2	26.3% (inactive)
O=C(N/N=C\c1cc(Cl)ccc1O)c1ccncc1	0% (active)
CCn1c(SCC(=O)c2ccc(Br)cc2)nnc1-c1ccncc1	103% (inactive)
O=C1NN(C(=O)c2ccc(Cl)cc2)C(c2ccccc2)=N/C1=C\c1ccc(F)cc1	-3.45% (active)
COc1cc(NCCCCCNC(C)C)c2ncccc2c1	104% (inactive) and 58.4% (inactive)
O=C1C=CC2(NN=C(c3ccccc3)N2c2cccc(Cl)c2)c2cccc(O)c21 (stereo not given)	21.8% (inactive)
O=C(O)c1c2c(nc3ccccc13)Cc1ccccc1-2	92.8% (inactive) and 112% (inactive)
COc1ccc(NC(=O)c2ccoc2COc2ccccc2)cc1	96.9% (inactive)
COc1ccc(-c2c3c(N)c4c(nc3nc3c2c(C)nn3-c2ccccc2)CCCCC4)cc1	49.3% (inactive)
NCc1c(O)ccc2ccccc12	102% (inactive)
CCOc1ccc(NC(=O)CSc2oc(-c3ccccc3)nc2S(=O)(=O)c2ccc(F)cc2)cc1	65.2% (inactive)
O=C(Nc1cc(C(F)(F)F)cc(C(F)(F)F)c1)c1cc(Cl)ccc1O	-24.6% (active) and -49% (active)
COc1ccc2c(NCCCCCCCCNc3c4ccccc4nc4cc(OC)ccc34)c3ccccc3nc2c1	-92.3% (active)
Cc1ccc(NC(=O)CN2CCOCC2)cc1Cl	74.2% (inactive)
COc1ccc2[nH]cc(-c3nc(-c4c[nH]c5ccncc45)cs3)c2c1	3.64% (active)
CCN(CC)CCCNc1ccnc2cc3ccccc3cc12	83.7% (inactive)

Structure (SMILES)	growth
Nc1c(C(=O)Nc2ccncc2)sc2nc3c(cc12)C(O)CCC3 (stereo not given)	95.4% (inactive)
Cc1[nH]c(=O)[nH]c(=O)c1CCSSCCc1c(C)[nH]c(=O)[nH]c1=O	99.5% (inactive)
CC(=O)OC[C@]12CCC(C)(C)C[C@H]1[C@@]1(O)[C@H](O)C[C@@H]3[C@@]4(C)CCCNC(C)(C)[C@@H]4CC[C@@]3(C)[C@]1(C)CC2	105% (inactive)
O=C(O)c1cccc(Br)c1	104% (inactive) and 98.8% (inactive)
Oc1c(CN2CCCCC2)ccc2cccnc12	58.3% (inactive) and 18.2% (inactive)
COc1c(/C(C)=N/N=c2sc(C(C)=O)nn2-c2ccc(Cl)cc2)c(Oc2ccccc2)c(OC)c2occc12	102% (inactive) and 104% (inactive)
Nc1n[nH]c2cccc(C#Cc3cccc(NC(=O)c4cccc(C(F)(F)F)c4)c3)c12	9.22% (active)
COc1ccc2nc(NC(=O)CSc3nnc4n3S(=O)(=O)c3ccccc3N4c3ccccc3)sc2c1	-83.2% (active)
CCOC(=O)[C@]1(Br)CC[C@@]1(Br)C(=O)OCC	47.7% (inactive)
COc1cc(-c2cc(-c3cc4c([nH]c5ccccc54)c(-c4cc(OC)c(OC)c(OC)c4)n3)cc(-c3ccccc3)n2)cc(OC)c1OC	30.9% (inactive)
COc1ccc2nc(-c3ccc(Cl)cc3)cc(-c3nnc(SCC(=O)Nc4ccc(/C(C)=N\O)cc4)o3)c2c1	61.9% (inactive)
COc1ccc(Nc2ncccc2C(=O)NCc2cn(Cc3cccc(Oc4ccccc4)c3)nn2)c(OC)c1	18.9% (inactive)
O=C1c2c(O)ccc(O)c2C(=O)c2c(NCCNCCO)ccc(NCCNCCO)c21	-28.5% (active) and -59.5% (active)
Cc1oc2nc[nH]c(=O)c2c1C(=O)/C=C/c1ccc(Cl)cc1	-47.8% (active)
CC1CCCc2sc3nc(NNC(=O)c4cnccn4)n(-c4ccccc4)c(=O)c3c21 (stereo not given)	-33.4% (active) and -12.4% (active)
Nc1nc(N)c2nc(CNc3ccc(C(=O)NC(CCC(=O)O)C(=O)O)cc3)cnc2n1 (stereo not given)	35.3% (inactive) and 49.9% (inactive)
CCOC(=O)c1c2c(n3cccc(F)c13)C(=O)c1ncccc1C2=O	-25.8% (active)
C=C1C(=O)O[C@H]2[C@H]1CC/C(COC(=O)/C=C/C(=O)NCc1ccc(Cn3c(=O)sn(-c4ccccc4)c3=O)cc1)=C\CC[C@@]1(C)O[C@@H]21	-54.7% (active)
CCNC(=O)c1ccc2c(c1)nc(-c1ccc(Cl)cc1)n2-c1cc(C(C)(C)C)[nH]n1	4.73% (active)
CC(=O)O[C@H]1CC[C@@]2(C)[C@@H](CC[C@@H]3[C@@H]2CC[C@]2(C)C=C(C=O)C[C@@H]32)C1	-37.5% (active)
